Laboratory results reported in PubChem BioAssay (NCI).
Where “and” joins values, the source holds several entries; their conditions need not be identical. Identical values can stand only once. The panel holds about 83,000 compounds, 20% with a hit somewhere; the sample as a whole holds those more often.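 Single-dose data. Exposure time 48 hours. Values below 10 considered active.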 Calls of active or inactive are those of the source.

Legend:
Assay in all cases: NCI-60 one-dose screen, 48 h (100 = growth as untreated, 0 = no growth, -100 = all killed)
Details in all cases: 10 µM unless noted
NCI-H226 lung = test system: NCI-H226 lung
HOP-62 NSCLC = test system: HOP-62 NSCLC
NCI-H460 lung = test system: NCI-H460 lung
HOP-92 NSCLC = test system: HOP-92 NSCLC
NCI-H522 lung = test system: NCI-H522 lung
A549/ATCC NSCLC = test system: A549/ATCC NSCLC
786-0 renal = test system: 786-0 renal
COLO 205 colon = test system: COLO 205 colon
DU-145 prostate = test system: DU-145 prostate
K-562 leukemia = test system: K-562 leukemia
MALME-3M melanoma = test system: MALME-3M melanoma
MDA-MB-231 breast = test system: MDA-MB-231 breast
RXF 393 renal = test system: RXF 393 renal
SF-268 CNS = test system: SF-268 CNS
SF-295 CNS = test system: SF-295 CNS
SF-539 CNS = test system: SF-539 CNS
UACC-257 melanoma = test system: UACC-257 melanoma
M14 melanoma = test system: M14 melanoma
NCI-H23 lung = test system: NCI-H23 lung
NCI-H322M lung = test system: NCI-H322M lung

Measured: growth

CN1CCC2(CC1)C(C#N)C(=O)NC(=O)C2C#N (configuration not stated)
inactive: NCI-H226 lung 96.1% | HOP-62 NSCLC 94.3% | NCI-H460 lung 106% | HOP-92 NSCLC 109% | NCI-H522 lung 110% | A549/ATCC NSCLC 95.9% | 786-0 renal 104% | COLO 205 colon 109% | DU-145 prostate 112% | K-562 leukemia 94.5% | MALME-3M melanoma 107% | MDA-MB-231 breast 101% | RXF 393 renal 104% | SF-268 CNS 107% | SF-295 CNS 94.1% | SF-539 CNS 94.9% | UACC-257 melanoma 90.7% | M14 melanoma 107%

CC(C)COC(=O)Cc1ccccc1
inactive: NCI-H23 lung 106% | NCI-H226 lung 99.4% | NCI-H322M lung 104% | HOP-62 NSCLC 101% | NCI-H460 lung 109% | NCI-H522 lung 99% | 786-0 renal 104% | COLO 205 colon 106% | DU-145 prostate 115% | K-562 leukemia 109% | MALME-3M melanoma 94.4% | MDA-MB-231 breast 120% | RXF 393 renal 102% | SF-268 CNS 104% | SF-295 CNS 111% | SF-539 CNS 97.5% | UACC-257 melanoma 104% | M14 melanoma 103%

C=CCOC(=O)C(Br)CC (configuration not stated)
inactive: NCI-H23 lung 99% | NCI-H226 lung 101% | NCI-H322M lung 108% | HOP-62 NSCLC 108% | NCI-H460 lung 104% | NCI-H522 lung 99.2% | 786-0 renal 106% | COLO 205 colon 103% | DU-145 prostate 108% | K-562 leukemia 107% | MALME-3M melanoma 99.9% | MDA-MB-231 breast 93.6% | RXF 393 renal 118% | SF-268 CNS 106% | SF-295 CNS 109% | SF-539 CNS 100% | UACC-257 melanoma 104% | M14 melanoma 109%

COC(=O)C1=CO[C@@H](C)[C@@H]2CN3CCc4c([nH]c5cc(OC)ccc45)[C@@H]3C[C@H]12
inactive: NCI-H23 lung 95.9% | NCI-H226 lung 94.5% | HOP-62 NSCLC 113% | NCI-H460 lung 99.7% | HOP-92 NSCLC 78% | A549/ATCC NSCLC 95.8% | 786-0 renal 108% | COLO 205 colon 101% | DU-145 prostate 104% | K-562 leukemia 97.6% | MDA-MB-231 breast 97.2% | RXF 393 renal 115% | SF-268 CNS 98.6% | SF-295 CNS 117% | SF-539 CNS 104% | UACC-257 melanoma 95.7% | M14 melanoma 103%

COC12CC3(C)C(C4=CC(=O)OC4)CCC3(O)C3CCC4=CC(=O)CCC4(CO1)C32 (configuration not stated)
inactive: NCI-H23 lung 99% | NCI-H226 lung 101% | NCI-H322M lung 83% | NCI-H460 lung 113% | HOP-92 NSCLC 76.8% | NCI-H522 lung 14.7% | A549/ATCC NSCLC 98.8% | 786-0 renal 94.5% | DU-145 prostate 117% | K-562 leukemia 106% | MALME-3M melanoma 77.1% | MDA-MB-231 breast 110% | RXF 393 renal 112% | SF-268 CNS 109% | SF-295 CNS 90.6% | SF-539 CNS 111% | UACC-257 melanoma 100% | M14 melanoma 92.6%

CC(=O)C(N)Cc1ccccc1 (configuration not stated)
inactive: NCI-H23 lung 98.3% | NCI-H322M lung 106% | HOP-62 NSCLC 85.1% | NCI-H522 lung 91.7% | A549/ATCC NSCLC 67.9% | 786-0 renal 96.5% | COLO 205 colon 97.8% | DU-145 prostate 99.3% | K-562 leukemia 98.8% | MALME-3M melanoma 105% | MDA-MB-231 breast 105% | RXF 393 renal 101% | SF-268 CNS 105% | SF-295 CNS 102% | SF-539 CNS 100% | UACC-257 melanoma 73.3% | M14 melanoma 90.1%

Nc1ccc(P(=O)(O)O)cc1
inactive: NCI-H23 lung 101% and 96.7% | NCI-H226 lung 102% and 100% | NCI-H322M lung 104% and 99.3% | NCI-H460 lung 113% and 103% | HOP-92 NSCLC 95.3% and 90.3% | NCI-H522 lung 111% and 88.8% | 786-0 renal 113% and 91.2% | COLO 205 colon 111% and 105% | DU-145 prostate 119% and 107% | K-562 leukemia 110% and 104% | MALME-3M melanoma 101% and 95.7% | MDA-MB-231 breast 114% and 103% | RXF 393 renal 117% and 102% | SF-268 CNS 113% and 107% | SF-295 CNS 99.5% and 93.4% | SF-539 CNS 88.6% and 100% | UACC-257 melanoma 104% and 99.2% | M14 melanoma 121% and 100%

C=CC1CN2CCC1CC2C(O)c1ccnc2ccccc12 (configuration not stated)
inactive: NCI-H23 lung 24.4% | NCI-H226 lung 112% | NCI-H322M lung 145% | HOP-62 NSCLC 121% | NCI-H460 lung 118% | NCI-H522 lung 24.2% | 786-0 renal 108% | COLO 205 colon 104% | DU-145 prostate 111% | K-562 leukemia 231% | MALME-3M melanoma 140% | MDA-MB-231 breast 125% | SF-268 CNS 120% | SF-295 CNS 121% | SF-539 CNS 121% | UACC-257 melanoma 158% | M14 melanoma 133%

CCCCOC(N)=O
inactive: NCI-H23 lung 100% | NCI-H226 lung 103% | NCI-H322M lung 102% | HOP-62 NSCLC 105% | NCI-H460 lung 106% | NCI-H522 lung 106% | 786-0 renal 104% | COLO 205 colon 108% | DU-145 prostate 109% | K-562 leukemia 102% | MDA-MB-231 breast 109% | SF-268 CNS 104% | SF-295 CNS 105% | SF-539 CNS 109% | UACC-257 melanoma 110% | M14 melanoma 97.5%

C=C1C(=O)OC2CC3(C)OC3C3OC3C3=CC(OC3=O)C12 (configuration not stated)
8.42% (active) and 68.4% (inactive): RXF 393 renal
active: NCI-H522 lung -74.9% and -76.6% | COLO 205 colon -77.1% | K-562 leukemia -0.414% and 6.29% | MALME-3M melanoma -53.4% and -59.2%
inactive: NCI-H23 lung 93.8% and 101% | NCI-H322M lung 98.7% and 101% | HOP-62 NSCLC 96.8% and 115% | NCI-H460 lung 114% and 105% | A549/ATCC NSCLC 93.1% and 105% | 786-0 renal 96% and 108% | DU-145 prostate 109% and 111% | MDA-MB-231 breast 104% and 107% | SF-268 CNS 99.2% and 109% | SF-295 CNS 103% and 97.9% | SF-539 CNS 101% and 96.3% | UACC-257 melanoma 53.6% and 82.2% | M14 melanoma 88.3% and 91.9%

Nc1ccc(S(=O)(=O)F)cc1
inactive: NCI-H23 lung 108% | HOP-62 NSCLC 109% | NCI-H460 lung 111% | HOP-92 NSCLC 110% | NCI-H522 lung 96.1% | A549/ATCC NSCLC 102% | 786-0 renal 94.7% | COLO 205 colon 112% | DU-145 prostate 107% | K-562 leukemia 91.8% | MALME-3M melanoma 95.2% | MDA-MB-231 breast 117% | RXF 393 renal 100% | SF-268 CNS 99.8% | SF-295 CNS 102% | SF-539 CNS 103% | UACC-257 melanoma 110% | M14 melanoma 107%

OCCNC1CCCCC1
inactive: NCI-H23 lung 108% | NCI-H226 lung 104% | NCI-H322M lung 113% | HOP-62 NSCLC 99.2% | NCI-H460 lung 105% | A549/ATCC NSCLC 106% | COLO 205 colon 112% | DU-145 prostate 107% | K-562 leukemia 101% | MALME-3M melanoma 112% | MDA-MB-231 breast 114% | RXF 393 renal 118% | SF-268 CNS 102% | SF-295 CNS 111% | SF-539 CNS 103% | UACC-257 melanoma 112%

Cc1cc[n+](CCc2ccccc2)cc1
inactive: NCI-H23 lung 90.5% and 111% | NCI-H322M lung 96% and 96.5% | HOP-62 NSCLC 87.9% and 114% | NCI-H460 lung 110% and 103% | NCI-H522 lung 94.8% and 85.5% | 786-0 renal 89.7% and 100% | DU-145 prostate 95.3% and 115% | K-562 leukemia 85.7% and 89.1% | MALME-3M melanoma 75.4% and 88.6% | MDA-MB-231 breast 115% and 117% | SF-268 CNS 98.6% and 108% | SF-295 CNS 111% and 97.7% | SF-539 CNS 97.5% and 107% | UACC-257 melanoma 103% and 95% | M14 melanoma 97.2% and 105%

C[C@]12CCC3[C@@H](C[C@@H]4SC(Nc5ccccc5)=N[C@@]45CC(=O)CC[C@]35C)[C@@H]1CCC2=O (some centres not stated)
inactive: NCI-H23 lung 42.5% | NCI-H226 lung 49.4% | NCI-H322M lung 58.2% | HOP-62 NSCLC 12.6% | SF-268 CNS 27% | SF-295 CNS 24.2%
active: NCI-H460 lung -13% | NCI-H522 lung -66% | 786-0 renal -45% | COLO 205 colon -46.3% | DU-145 prostate -14.7% | K-562 leukemia 1.87% | MALME-3M melanoma 8.73% | MDA-MB-231 breast 5.67% | RXF 393 renal -63.8% | SF-539 CNS -44.8% | UACC-257 melanoma 3.21% | M14 melanoma 0.48%
